In the library only some 5.6% were active in any assay of this set; here they are far more common.
PfM18AAP inh – PfM18AAP enzyme inhibition. recombinant PfM18AAP, H-Glu-NHMec fluorogenic cleavage. inhibition, % at 7.35 µM. actives 1.2% (n = 290,000);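 active = inhibition above the campaign mean inhibition over all tested compounds plus 3 SD, cut at about 28% in these data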
Cardio protect – modulators protecting cardiomyocytes from myocardial damage; H9c2 cardiomyocytes, H2O2 injury protection, ATPLite, 2 h; protection from H2O2 cell death, % at 20 µM; actives 0.63% (n = 360,000); AID 588492;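 active = compounds giving at least 50% protection of heart cells from peroxide-induced death in the single-dose screen, raw or plate-pattern-corrected value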
PHOSPHO1 block – PHOSPHO1 (human) inhibition; Q8TCT1; recombinant PHOSPHO1, absorbance phosphatase assay; inhibition, % at 13.3 µM; actives 1.1% (n = 290,000); AID 1565; in the data active = inhibition above about 60%
ALR inh – inhibitors of human sulfhydryl oxidase ALR; P55789; purified ALR, DTT oxidation, H2O2 HRP-luminol luminescence; actives 3.8% (n = 290,000); inhibition, % (test concentration not listed);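 active = mean replicate inhibition above about 79%, with every replicate also reaching it, limit read from the data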
Target sequence (P55789 whole entry, looked up): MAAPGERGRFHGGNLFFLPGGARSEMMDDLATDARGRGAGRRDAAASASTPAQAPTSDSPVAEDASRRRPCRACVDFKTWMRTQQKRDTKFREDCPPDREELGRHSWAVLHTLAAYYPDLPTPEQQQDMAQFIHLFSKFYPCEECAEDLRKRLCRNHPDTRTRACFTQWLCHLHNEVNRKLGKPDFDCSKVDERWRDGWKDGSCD
PfG6PD inh – PfG6PD (Plasmodium falciparum) enzyme inhibition; PfGluPho enzyme, NADPH resazurin-diaphorase fluorescence; actives 0.78% (n = 350,000); AID 504690; inhibition, % at 20 µM;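 active = inhibition reaching at least a set limit at 20 µM in the primary screen, cut at about 59% in these data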
Numbers stand for hits; - = inactive; . = not tested or not shown.

SMILES	PfM18AAP inh	Cardio protect	PHOSPHO1 block	ALR inh	PfG6PD inh
CCOC(=O)/C(C#N)=C(C)/C=C1\Sc2ccccc2N1CC	-	-	-	-	-
Cc1cccc(C)c1OCc1cc(C(=O)N2CCN(c3ccc(F)cc3)CC2)no1	-	-	-	-	-
O=C(O)CNC(=O)CC1S/C(=N/N=C2/NC(=O)CS2)NC1=O (stereo not given)	-	-	-	90	-
CCn1c(O)c(C=Nc2ccccc2)oc1=S	-	-	102.9	-	-
COc1cc(CC(=O)NCC2CCCCC2)cc(OC)c1OC	-	-	.	-	-
CC(=O)NC(c1cc(Cl)c2cccnc2c1O)C1CC1 (stereo not given)	.	59.7	.	-	-
CCOc1ccc(-c2cc(N3C(=O)Nc4ccccc4N3O)n[nH]2)cc1	-	-	-	97.7	-
O=C(CN1CC[n+]2c(-c3cccs3)csc21)c1ccc(Br)cc1	-	-	-	98	-
Cc1cc(=O)oc2cc(OCCSCCN3CCCC3)ccc12	-	-	-	98.5	-
COCCN(C(=S)Nc1cccc(OC)c1)C1CCN(C(C)C)CC1	-	-	-	-	-
Cc1cccc(C(=O)NNC(=O)CSc2nnc(C3CC3)n2C)c1	-	-	-	-	-
CC(NC(=O)c1cccc(S(=O)(=O)N2CCc3ccccc32)c1)c1ccco1 (stereo not given)	.	-	.	-	-
Cc1nc(NC(=O)c2ccccc2)sc1-c1csc(NCCc2ccccc2)n1	-	-	62.2	-	-
CCOc1ccc(CCNC(=O)c2cccc(S(=O)(=O)N3CCCCC3)c2)cc1OCC	.	-	.	-	-
NC(=O)c1ccsc1NC(=O)COC(=O)Cc1ccccc1Cl	.	-	.	-	-
COc1ccccc1-c1csc(C(O)(c2ccccc2)C(F)(F)F)n1 (stereo not given)	.	-	.	.	.
O=C(Oc1ccc(N(Cc2cccs2)C2=NS(=O)(=O)c3ccccc32)cc1)c1ccccc1Cl	-	75	-	-	-
CCOc1cc(/C=C/c2ccc3cccc([N+](=O)[O-])c3n2)ccc1O	-	-	-	94	-
CCCn1cnc2cc(NCc3cccc(OC)c3)ccc21	-	-	-	95.0	-
CCOc1cccc(C2C(C(=O)c3ccc(C)o3)=C(O)C(=O)N2c2nnc(C)s2)c1 (stereo not given)	.	-	.	.	-
Cc1ccc(NC(=S)NNC(=O)c2nn(C)cc2Cl)cc1	-	-	-	91	-
Cc1nc(CNC(=O)CC2C(=O)NCCN2Cc2ccc(F)cc2)cs1 (stereo not given)	-	-	66	-	-
COc1cc(-c2cc(OC)c3c(C)oc(C)c3c(=O)c2)ccc1O	-	-	-	91	-
Cn1c(=O)c2c(nc(SCC(=O)c3ccccc3F)n2C)n(C)c1=O	-	.	-	-	.
COc1cc(/C=C/c2ccc3cccc([N+](=O)[O-])c3n2)ccc1OCC#N	-	-	-	-	-
SMILES	PfM18AAP inh	Cardio protect	PHOSPHO1 block	ALR inh	PfG6PD inh
CCc1ccc(-n2c(C)n[nH]c2=S)cc1	-	-	-	.	-
CCOC(=O)c1[nH]c(C)c(C(=O)N2CCN(c3ccc(F)cc3)CC2)c1C	-	-	-	89.7	-
CS(=O)(=O)N(CC(=O)N/N=C/c1cc2c(cc1Br)OCO2)c1ccccc1Br	-	-	-	-	-
CC(C)c1ccc(/C=N/NC(=O)c2ccc(-n3cnnn3)cc2)cc1	.	-	.	.	-
CCC1CCCCN1CCCNC(=O)CS(=O)(=O)Cc1nc(-c2cccc(OC)c2)oc1C (stereo not given)	-	-	-	98.4	-
Cc1ccc(C2(C)NC(=O)N(CC(=O)NC(=O)NC(C)(C)C)C2=O)cc1 (stereo not given)	-	-	-	-	-
CCC(=NNC(=O)c1ccc2c(c1)nc(C)n2CC)c1cc(F)ccc1O	.	52	.	-	-
CN(C)S(=O)(=O)c1ccc2[nH]cc(/C=C/c3nc4ccccc4c(=O)n3-c3ccccc3)c2c1	-	66.5	-	-	-
COc1cccc(/C=N/NC(=O)CNC(=O)c2cccs2)c1O	-	63	-	.	-
COc1ccc(NC(=O)CN(C)S(=O)(=O)c2ccc3[nH]c(=O)oc3c2)cc1	-	-	63	-	-
COc1cccc2c1nc(C)c1cc(C)oc12	-	-	-	-	-
CC1(C)CC(=O)C2=C(C1)Nc1ccccc1NC2c1ccccc1F (stereo not given)	-	-	-	98.2	-
COC(=O)CCC(=O)OC1(C)C(=O)C=C2C=C(C3CC3)N(CCCCO)C=C2C1=O (stereo not given)	.	-	-	.	-

Screens deposited in PubChem by several laboratories.
